MKP-1 inh = MKP-1 phosphatase inhibitors, primary screen, biochemical, in vitro; Dual specificity protein phosphatase 1 (Homo sapiens), P28562; recombinant MKP-1, OMFP hydrolysis fluorescence; inhibition, %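 (compounds tested at a single concentration somewhere between 10 and 100 µM)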; AID 374, 2006; 0.15% of 65,000 active;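 active means inhibition above about 50%, limit read from the data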;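 further: 0% = DMSO max control wells and 100% = wells with enzyme stopped by NaOH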
A340 absorber = compound light absorbance at 340 nm, profiling panel, artefact control, biochemical, MLSMR library, data from PS, PMK, MK assays; compound absorbance at 340 nm, fold over control; fold change at 10 µM; 65,000 tested, under 10 active;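 active means at 10 µM dose, initial 340 nm absorbance at least 2 fold that of control wells; inactive means change under 2 fold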;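 further: initial absorbance extrapolated from kinetic A340 decline of NADH oxidation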
Fluor 339 460 = intrinsic fluorescence of library compounds, ex339/em460 – biochemical, MLSMR library, data from DPM-DC assay, artefact control, profiling panel | compound autofluorescence, ex339/em460 nm, NADH buffer; hits give high values; 1 = no-compound wells, NADH background | fluorescence fold increase at 10 µM | 5.5% of 65,000 active;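 active means at 10 µM, mean starting fluorescence two-fold or more over control wells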;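 further: signal is the first read of a kinetic run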
Hsp90 inh = tumor Hsp90 inhibitors, primary screen, cell lysate, fluorescence polarization, NCI-N417 lysate; inhibition, % at 30 µM; Heat shock protein HSP 90-alpha (Homo sapiens), P07900; Cy3B-geldanamycin FP displacement; AID 429, 2006; 0.35% of 64,000 active;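 active means inhibition above 50%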;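 further: 0% = tracer plus lysate wells and 100% = tracer alone without lysate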
NADH coupling = inhibitors of PK/LDH coupling enzymes, profiling panel, artefact control, biochemical, MLSMR library; coupled PK/LDH NADH assays, four targets; IC50, µM (doses to about 10 µM), inactives show at the highest dose inhibition; 0.02% of 65,000 active;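 active means single-dose screening hits from any of four coupled enzyme assays that gave an IC50 when retested across doses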;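 further: the DPM-DC format reads NADH fluorescence rather than 340 nm absorbance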
Cdc25B block = inhibitors of Cdc25B phosphatase catalytic domain, primary screen, biochemical, OMFP fluorescence | M-phase inducer phosphatase 2 (Homo sapiens), P30305 | recombinant Cdc25B, OMFP fluorescence Ex485/Em525 | inhibition, %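 (compounds tested at 10 µM final in the well)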 | 0.1% of 65,000 active; in the data active means inhibition above about 50%
Target sequence (P30305 whole entry, looked up, the tested form may be a part): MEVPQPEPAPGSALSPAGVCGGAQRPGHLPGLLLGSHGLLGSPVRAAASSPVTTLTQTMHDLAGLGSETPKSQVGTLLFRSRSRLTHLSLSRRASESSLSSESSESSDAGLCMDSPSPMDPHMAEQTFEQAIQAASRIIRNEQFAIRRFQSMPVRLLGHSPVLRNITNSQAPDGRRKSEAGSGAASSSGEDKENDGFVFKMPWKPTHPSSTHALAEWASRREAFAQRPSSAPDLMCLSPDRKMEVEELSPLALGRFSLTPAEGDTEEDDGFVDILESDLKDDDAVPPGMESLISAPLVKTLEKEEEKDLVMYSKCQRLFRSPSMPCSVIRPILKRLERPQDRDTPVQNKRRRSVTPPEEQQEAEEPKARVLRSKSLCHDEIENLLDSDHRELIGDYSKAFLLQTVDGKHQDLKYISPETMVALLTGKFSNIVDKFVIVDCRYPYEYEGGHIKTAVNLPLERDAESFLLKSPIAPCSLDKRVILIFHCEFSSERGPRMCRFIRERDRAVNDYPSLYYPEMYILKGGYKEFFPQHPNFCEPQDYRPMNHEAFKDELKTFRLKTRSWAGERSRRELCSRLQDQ
The depositor's hits bear a star; x = no result shown. Shown are actives, neighbours in structure and some others; about 5.7% of the full set was active somewhere.

SMILES | MKP-1 inh | A340 absorber | Fluor 339 460 | Hsp90 inh | NADH coupling | Cdc25B block
COC(=O)c1c(NC(=O)c2ccco2)sc(C(=O)Nc2ccc(F)cc2)c1C | 31.0 | 1.09 | 3.89* | 0.5 | 4.0% | 0.4
C=CCn1c(N)c(C(=O)OC(C)CC)c2nc3ccccc3nc21 (configuration not stated) | 23.9 | 1.09 | 2.12* | -5.5 | 8.0% | -6.3
Cc1csc(NC(=O)CSc2nnc(-c3ccoc3C)n2CCc2ccccc2)n1 | -3.0 | 1.01 | 1.08 | -2.8 | 9.0% | -15.5
COc1ccc2cc3cc(C(=O)NCCCN4CCOCC4)oc3nc2c1 | -1.1 | 1.15 | 5.08* | 3.1 | 2.0% | 9.5
O=c1oc2ccccc2c(O)c1CN1CCCCC1 | 2.7 | 1.02 | 1.05 | -5.0 | 4.0% | -6.7
COC(=O)c1ccc(COc2cccc(OC)c2)o1 | -4.6 | 1.03 | 1.11 | -5.1 | 5.0% | -1.1
CCOc1ccccc1Nc1nc2ccccc2n2cnnc12 | 0.2 | 1.05 | 2.09* | -0.5 | 13.0% | -8.3
CCCCOC(=O)Sc1nc2ccccc2o1 | 1.7 | 1.01 | 1.06 | -1.6 | 5.0% | 0.4
C=CCOc1nc(N(C)C)nc(N(C)C)n1 | -4.9 | 0.99 | 1.05 | -4.4 | 2.0% | 2.7
COC(=O)c1[nH]c2ccccc2c1NC(=O)Oc1ccccc1 | 18.9 | 1.1 | 2.31* | -4.3 | 10.0% | 1.1
CCOC(=O)c1nn(-c2ccc3c(c2)CCN3C(C)=O)cc1O | 5.9 | 1.13 | 2.2* | x | 3.0% | -5.1
O=C1CC(C(=O)Nc2ccc(O)c(C(=O)O)c2)C(c2ccccc2)O1 (configuration not stated) | 29.1 | 1.04 | 3.11* | -1.6 | 7.0% | 6.2
OCCCc1nc2n(n1)C(c1ccccc1)C=C(c1ccccc1)N2 (configuration not stated) | 6.5 | 1.06 | 1.86 | 92.0* | 11.0% | 2.0
CC1(C)CC(=O)c2cc(OCC(=O)N3CCN(c4ccccc4F)CC3)ccc2O1 | 7.2 | 0.99 | 2.58* | -5.8 | 6.0% | -1.5
O=C(Nc1ccc(N2CCCCC2)c(C(=O)O)c1)c1ccco1 | 6.5 | 1.04 | 1.08 | -6.1 | 5.0% | -7.7
Oc1cc2ccccc2cc1-c1n[nH]c(=S)o1 | 9.2 | 1.02 | 3* | -3.0 | 12.0% | -9.2
CCC(Oc1ccccc1)C(=O)Nc1ccc(-c2nnc(-c3ccco3)o2)cc1 (configuration not stated) | 4.5 | 1.14 | 2.78* | -8.0 | 15.0% | -11.2
O=C(CN1CCC2(CC1)OCCO2)c1ccc2cc[nH]c2c1 | 26.4 | 1.1 | 3.23* | -6.2 | 10.0% | -5.1
COc1cc2c(cc1OC)[C@@H](c1ccccc1)CN(C)CC2 | x | x | x | -0.1 | x | x
Cc1ccc2cc3cc(C(=O)NCCN4CCOCC4)oc3nc2c1 | -1.9 | 1.06 | 3.23* | -1.4 | 14.0% | -4.0
C1=CC2c3ccccc3NC(c3ccncc3)C2C1 (configuration not stated) | -14.2 | 1 | 1.1 | -9.5 | 1.0% | 4.1
CC(C)C(=O)Nc1c2c(nc3c1CCC3)CCCC2 | -24.6 | 1.03 | 1.08 | -3.0 | 7.0% | 5.2
O=C1OCCC1Sc1nc2cc(Cl)ccc2s1 (configuration not stated) | -0.2 | 0.99 | 1.08 | -2.4 | 5.0% | -6.1
COc1cc(/C=C(\C#N)C(=O)c2ccc(O)c(O)c2)cc(I)c1O | x | x | x | 72.6* | x | x
O=C(COc1ccc(N2CC(C(=O)O)CC2=O)cc1)Nc1cccc(C(F)(F)F)c1 (configuration not stated) | 9.9 | 1 | 1.03 | -2.9 | 1.0% | -10.4
SMILES | MKP-1 inh | A340 absorber | Fluor 339 460 | Hsp90 inh | NADH coupling | Cdc25B block
CCOC(=O)c1[nH]c2ccc(OC)cc2c1N=CN(C)C | 4.9 | 1.07 | 2.83* | -2.4 | 2.0% | 1.7
CCCC(=O)N1CCN(S(=O)(=O)c2cc(Cl)ccc2OC)CC1 | 17.4 | 0.97 | 5.14* | -3.5 | 3.0% | -11.6
CCN(CC)CCCNc1cc(OC)cc2ccc(OC)nc12 | x | x | x | 67.2* | x | x
CCOC(=O)C1CCN(S(=O)(=O)c2cccc(-c3cn4cccnc4n3)c2)CC1 | 11.4 | 1.09 | 2.1* | -2.7 | 5.0% | 8.6
CCOc1ccccc1Oc1coc2cc(OC(=O)c3ccco3)ccc2c1=O | 6.1 | 1.07 | 1.53 | -3.2 | 6.0% | -2.7
O=C(CSc1n[nH]c(-c2cccs2)n1)N1CCN(S(=O)(=O)c2ccccc2)CC1 | 17.6 | 1 | 1.05 | -6.9 | 1.0% | -27.0
O=C(CSc1n[nH]c(-c2ccc(S(=O)(=O)N3CCCCC3)cc2)n1)Nc1nccs1 | -26.3 | 1.07 | 2.61* | 0.1 | 10.0% | 0.2
O=[n+]1cc(-c2ccc(F)cc2)n([O-])c2c1CCC2 | -13.9 | 1 | 1.04 | -2.5 | 4.0% | -8.9
CCCc1cc(C(=O)Nc2sc3c(c2C(=O)OCC)CCCC3)no1 | 7.0 | 1.1 | 2.08* | -3.6 | 5.0% | -6.4
CCN(CC)CCCN(Cc1cc2cc3c(cc2[nH]c1=O)OCCO3)C(=O)Nc1ccccc1 | -0.1 | 1.04 | 3* | -3.4 | 18.0% | -8.1
Cc1cccc(NC(=O)C2CCN(S(=O)(=O)c3cccc4cccnc34)CC2)n1 | -3.3 | 1.03 | 1.06 | 0.2 | 3.0% | -9.3
Cc1nc(NCCCn2ccnc2)c2ccccc2n1 | 6.6 | 1.02 | 1.02 | -3.0 | 7.0% | -3.9
COc1ccc2c(c1)nc(N)n2Cc1ccccc1 | -21.4 | 1 | 1.06 | 1.1 | 2.0% | -36.4
O=C(NCCN1CCOCC1)c1cc2c(=O)n3ccccc3nc2n1Cc1ccccc1 | 36.0 | 1.13 | 3.89* | -3.6 | 9.0% | -19.2
CCCn1c(=NC(C)=O)c(C#N)cc2c(=O)n3cccc(C)c3nc21 | -1.0 | 1.02 | 2.89* | -7.3 | 2.0% | -3.2
C=CCn1cc(C(=O)NCCCOCC)c(=O)c2cc(S(=O)(=O)N(CC)CC)ccc21 | 22.0 | 1.07 | 1.2 | 0.2 | 7.0% | -11.6
CCOC(=O)c1cc2c(=O)n3ccccc3nc2n(C(C)C)c1=NC(=O)c1ccncc1 | 9.1 | 1.05 | 1.62 | x | 15.0% | -0.9
COc1cc2c(cc1OC)-c1cc(NCc3ccccn3)nc(=O)n1CC2 | -13.1 | 1.18 | 3.35* | 12.3 | 35.0% | -0.1
CCOc1cc(S(=O)(=O)NCCc2ccccc2C)c(OCC)cc1-n1cnnn1 | -12.2 | 1.06 | 3.85* | -5.4 | 0.0% | 5.0
COc1cc(Cn2c(N)c(C#N)c3nc4ccccc4nc32)cc(OC)c1 | 14.0 | 1.03 | 3.9* | -3.5 | 3.0% | 7.7
CNc1nnc(-c2ccncc2)s1 | 6.3 | 1.07 | 4.35* | 0.3 | 12.0% | 20.8

Bioassay records as filed in PubChem.
